Bioassay records deposited in PubChem BioAssay by several laboratories.
Peg3 prom inh = reduces Peg3 promoter-driven luciferase expression in HeLa. HeLa PEG-Prom luciferase reporter, luminescence, overnight. inhibition, % at 20 µM. hit rate 1.7% among 360,000;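 active = inhibition of at least 50% at 20 µM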
CF NFkB block = cystic fibrosis NF-kB activation inhibition. KKLEB NF-kB-GFP reporter, PAF-induced, GFP fluorescence overnight. inhibition, % at 5 µM. hit rate 0.86% among 360,000. AID 588850;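 active = at least 50% inhibition at 5 µM, scaled per plate between neutral and stimulator controls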;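 also: PAF is a Pseudomonas aeruginosa culture filtrate used as stimulus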
LGR2 inh = blocks bursicon-induced cAMP signaling via Drosophila LGR2; HEK293 LGR2, CRE-luciferase, bursicon-stimulated, 4 h; inhibition, % at 9.99 µM; hit rate 0.35% among 380,000;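 active = drop in luminescence signal, shown as inhibition above about 50% in the replicate tests, limit read from the data, passing the limit was not always enough; inconclusive = probably only some replicates passing the limit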;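 also: agonist challenge used bursicon conditioned medium at about half maximal strength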
HSP90 refold inh = inhibitors of HSP90 luciferase refolding in rabbit reticulocyte lysate | inhibition, % at 5.6 µM | hit rate 0.91% among 290,000 | luciferase refolding luminescence, 3 h | AID 1789;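 active = inhibition above the screen-wide mean plus 3 SD, computed separately per campaign, cut at about 16% in these data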;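 also: inhibitors lower the luminescence because luciferase stays unfolded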
Mdm2-MdmX inh = human Mdm2/MdmX binding inhibition. hit rate 3% among 330,000. SaOS-2 split-luciferase Mdm2/MdmX complementation, luminescence. inhibition, % at 8 µM. AID 485346;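 active = inhibition of at least 50% at 8 µM in the primary screen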
Target sequence (O15151 whole entry, looked up): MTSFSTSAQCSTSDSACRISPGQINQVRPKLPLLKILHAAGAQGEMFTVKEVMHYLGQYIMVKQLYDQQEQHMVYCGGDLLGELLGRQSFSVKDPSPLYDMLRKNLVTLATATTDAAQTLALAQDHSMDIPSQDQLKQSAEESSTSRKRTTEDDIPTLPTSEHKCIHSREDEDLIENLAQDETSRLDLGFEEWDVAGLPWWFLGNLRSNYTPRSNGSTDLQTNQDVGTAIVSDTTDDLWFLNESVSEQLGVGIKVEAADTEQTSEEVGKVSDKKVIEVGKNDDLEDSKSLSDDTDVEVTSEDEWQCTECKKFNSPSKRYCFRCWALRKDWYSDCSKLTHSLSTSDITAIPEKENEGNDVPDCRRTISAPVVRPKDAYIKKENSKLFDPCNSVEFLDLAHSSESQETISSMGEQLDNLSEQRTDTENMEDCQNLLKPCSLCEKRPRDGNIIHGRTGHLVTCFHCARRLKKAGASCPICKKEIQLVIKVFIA
Target sequence (Q00987 whole entry, looked up): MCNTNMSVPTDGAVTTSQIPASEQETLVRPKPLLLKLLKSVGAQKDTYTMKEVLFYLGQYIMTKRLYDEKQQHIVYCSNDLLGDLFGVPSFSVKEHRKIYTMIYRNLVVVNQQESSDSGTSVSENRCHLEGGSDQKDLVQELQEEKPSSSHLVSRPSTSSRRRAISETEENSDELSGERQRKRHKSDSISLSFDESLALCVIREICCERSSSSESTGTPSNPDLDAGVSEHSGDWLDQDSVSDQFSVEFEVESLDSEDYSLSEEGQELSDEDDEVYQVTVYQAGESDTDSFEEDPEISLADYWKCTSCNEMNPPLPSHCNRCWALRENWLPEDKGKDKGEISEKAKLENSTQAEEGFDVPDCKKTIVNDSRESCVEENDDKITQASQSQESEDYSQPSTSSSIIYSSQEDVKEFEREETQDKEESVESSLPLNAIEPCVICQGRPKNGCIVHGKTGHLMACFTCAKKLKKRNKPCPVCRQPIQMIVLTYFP
KKLEB tox = counter-screen for CF NF-kB inhibitors: cytotoxicity. KKLEB CF airway cells viability, ATPlite luminescence, overnight; hits give low values; cells stimulated with P. aeruginosa culture filtrate. activity change (cytotoxicity), % at 5 µM. hit rate 0.36% among 360,000. AID 602141;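 active = corrected activity change at or below -50% at 5 µM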
Each line names hits and unclear results; the compound was inactive in the other large screens. Hits are enriched below; roughly 3.6% of the tested compounds scored in any of these assays.

CCN1CCN(C(c2cccnc2)c2c(NC(=O)c3ccco3)sc(C)c2C)CC1 (configuration not stated)	Peg3 prom inh 55 (no result: HSP90 refold inh)
Cc1cc(Cl)n2c(nc3ccccc32)c1C#N	Peg3 prom inh 103, CF NFkB block 64 (no result: Mdm2-MdmX inh)
Oc1ccc(NC(=S)N=Nc2c(O)[nH]c3ccccc23)cc1	none
CCOC(=O)c1cc(NC(=O)c2ccc(Cl)cc2)c(=O)n2c1oc1ccc(Cl)cc12	KKLEB tox -58
CC(=O)OCC(=O)[C@@]1(O)CC[C@H]2[C@@H]3CCC4=CC(=O)C=C[C@]4(C)[C@H]3[C@@H](O)C[C@@]21C	CF NFkB block 80
Cn1c(=O)cc(OCCCC(=O)NCc2ccccn2)c2ccccc21	none
O=C(C1CCN(c2nnc(N3CCCC3=O)s2)CC1)N1CCN(Cc2ccc3c(c2)OCO3)CC1	HSP90 refold inh 33 (no result: LGR2 inh, Mdm2-MdmX inh)
O=C(CN1CCOCC1)NCC[C@@H]1CC[C@H](NC(=O)Nc2ccc(Cl)cc2)[C@@H](CO)O1	none (no result: Peg3 prom inh, CF NFkB block, HSP90 refold inh, Mdm2-MdmX inh, KKLEB tox)
O=C(NC(=S)Nc1ccc(CN2CCOCC2)cc1)c1ccc(-c2cccc(Cl)c2)o1	LGR2 inh 67
O=C(C[C@H]1CC[C@@H]2[C@H](COC[C@H](O)CN2C(=O)Nc2ccc(Cl)c(Cl)c2)O1)NCc1ccc(Cl)c(Cl)c1	none (no result: Peg3 prom inh, CF NFkB block, HSP90 refold inh, Mdm2-MdmX inh, KKLEB tox)
O=C1C=C(N2CCCCC2)c2ccccc2C1=O	Peg3 prom inh 100, CF NFkB block 100, KKLEB tox -77 (no result: HSP90 refold inh)
COc1ccc(-c2noc(CCC(=O)Nc3cccnc3)n2)cc1	none
COc1ccc(-c2cc(=O)oc3c(C)c(O)c(CN(C)C)cc23)cc1	CF NFkB block 55 (no result: LGR2 inh)
O=C(NNC(=O)C(Cl)Cl)c1cnn(-c2ccccc2)c1C(F)(F)F	none
O=C(C[C@H]1CC[C@H]2[C@@H](COC[C@H](O)CN2Cc2cccc(-c3ccncc3)c2)O1)N1CCOCC1	none (no result: Peg3 prom inh, CF NFkB block, HSP90 refold inh, Mdm2-MdmX inh, KKLEB tox)
CCN(CC)CCNC(=O)c1cc(-c2ccc(Br)s2)nc2ccccc12	Peg3 prom inh 101
Cc1cccc(-c2ccc([C@@H]3[C@@H](CO)N4CCCCN(C(=O)NC(C)C)C[C@@H]34)cc2)c1	none (no result: Peg3 prom inh, CF NFkB block, HSP90 refold inh, Mdm2-MdmX inh, KKLEB tox)
CC1=C(C(=O)N(C)C)CC(CC(=O)NC2CCCCC2)C(=O)N1CCCN1CCCC1=O (configuration not stated)	Peg3 prom inh 60 (no result: HSP90 refold inh, Mdm2-MdmX inh)
NC(=O)CC(NC(=O)Cc1ccc(Br)cc1)c1ccc(NC2CCCC2)c([N+](=O)[O-])c1 (configuration not stated)	Peg3 prom inh 61 (no result: HSP90 refold inh)
CC(CCc1ccccc1)NC(=O)COC(=O)c1cc(NS(=O)(=O)c2ccc(Cl)c([N+](=O)[O-])c2)ccc1O (configuration not stated)	Peg3 prom inh 57
O=C(C1=C[C@@H](c2ccc(Br)cc2)C[C@@H](OCc2ccc(CO)cc2)O1)N1CCN(Cc2ccc3c(c2)OCO3)CC1	HSP90 refold inh 17 (no result: LGR2 inh)
COc1cc(-c2cnc3c(NC=O)cc(-c4ccsc4)cn23)cc(OC)c1OC	Peg3 prom inh 76 (no result: HSP90 refold inh, Mdm2-MdmX inh)
O=C(N/N=C/c1ccc2c(c1)OCO2)c1cc(-c2ccc(F)cc2)nc2ccccc12	none
NNC(=O)C1CCN(S(=O)(=O)c2ccc(Cl)cc2)CC1	none (no result: HSP90 refold inh)
CC(NC(=O)Cn1cnc([N+](=O)[O-])n1)c1ccccc1 (configuration not stated)	HSP90 refold inh 16 (no result: LGR2 inh)
CCCCCCCCNCCS(=O)(=O)NCc1ccccc1	Peg3 prom inh 64 (no result: HSP90 refold inh, Mdm2-MdmX inh)
Cc1cc(C)nc(Nc2nc(C(N)Cc3ccc(Cl)cc3)cs2)n1 (configuration not stated)	Peg3 prom inh 92 (no result: HSP90 refold inh, Mdm2-MdmX inh)
Cc1ccccc1N=Nc1c(C)[nH]n(-c2ccccc2)c1=O	none (no result: Peg3 prom inh, CF NFkB block, LGR2 inh, Mdm2-MdmX inh, KKLEB tox)
COc1ccc(CN2CC3(CN(C(=O)C4CCC4)C3)c3c(n(C)c4cc(OC)ccc34)[C@@H]2CO)cc1	none (no result: Peg3 prom inh, CF NFkB block, HSP90 refold inh, Mdm2-MdmX inh, KKLEB tox)
O=C1CCCc2nc3c(cc21)C(O)Oc1ccccc1-3 (configuration not stated)	none
CC(C)(C)c1cc[n+](C2=C([O-])c3ccccc3C(=O)/C2=N\S(=O)(=O)c2cccs2)cc1	Peg3 prom inh 57, CF NFkB block 75
C[C@@H]1CN([C@@H](C)CO)C(=O)c2cc(NC(=O)Nc3ccc(C(F)(F)F)cc3)ccc2O[C@H]1CN(C)S(=O)(=O)c1cccs1	none (no result: Peg3 prom inh, CF NFkB block, HSP90 refold inh, Mdm2-MdmX inh, KKLEB tox)
O=C(CSCc1ccc(Cl)cc1)Nc1ccc(-c2nnc(-c3ccccc3)o2)cc1	Peg3 prom inh 51
Cc1cc2cc(CCNC(=O)C(C)C)c(=O)[nH]c2cc1C	none
